In all, about 53,000 sequences went through this assay and about 3,700 (7%) were called active.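 Rule for the calls: active = gene knockdowns whose robust z-score for IL-1 alpha signal is at least 2 or at most -2, so actives lie on both sides; inactive = the rest.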 The sample as a whole holds a higher share of actives than the screen did.

This assay in a line: Components of the Cytosolic LPS Sensing Pathway: Gene Identification via Genome-wide siRNA Screen. Particulars: RAW264.7 macrophages, IL-1a HTRF, actives lie on both sides, screened at 100 nM (by protocol), cells primed 5 h with Pam3CSK4 first. The source says:
Non-canonical inflammasome activation by cytosolic LPS is a critical component of the host response to Gram-negative bacterial infection, however we lack a comprehensive understanding of the cellular processes that control this pathway. Here we describe a genome-wide siRNA screen to identify genes regulating the mouse macrophage IL-1 alpha response to cytosolic LPS.
RAW264.7 cells were maintained in complete DMEM media, comprising DMEM with 4.5 g/L glucose, 10% FBS (Gemini Bio-Products, West Sacramento, CA), 2 mM Glutamine (Lonza) and 20 mM HEPES (Lonza), hereafter complete DMEM.
The RNAi screen was conducted in 384-well format using the Ambion Silencer Mouse Genome siRNA Library (#4391425), which consists of three unique, nonoverlapping, nonpooled siRNAs for each of 17,000 gene targets. siRNA reagents ([…]) were stamped into 384-well white flat-bottom microplates (Corning, 3570) using a Velocity11 VPrep liquid handling system (Agilent) integrated into a BioCel robotic platform (Agilent) in columns 1-22, leaving columns 23-24 empty for negative (Ambion, Negative control #1) and positive (mouse Casp4) controls, respectively. The median value of each plate's negative control column was used to normalize sample wells, and the positive control was used to assess transfection efficiency and assay performance.
Lipofectamine RNAiMAX Transfection Reagent ([…]; Invitrogen) was added in […] serum-free, antibiotic-free media to plate wells using a Thermo Scientific Matrix WellMate and Microplate Stacker. Plates were incubated for 45 min at room temperature to allow for the sufficient formation of siRNA-lipid complexes. Cells were seeded at a density of 1x10^4 cells per well in 20 microL media containing 20% (vol/vol) FBS without antibiotics. The final concentration of siRNA in each well was 100 nM. Cells were cultured for 48h at 37 degrees C in 5% CO2 before addition of […] of TLR ligand Pam3CSK4 for 5 hours. The medium was then removed, replaced with […] growth media and cell were transfected with […] of LipidA and TransIT-TKO (Mirus) for 24 hour. At the end of the LipidA treatment, […] of supernatant was transferred to a 384 Greiner Bio-one non-binding low volume plate and […] of IL-1a HTRF reagent (Cisbio, 62MIL1APEH) was added and incubated at room temperature overnight. The plates were read on an EnVision plate reader (PerkinElmer). Cell viability was measured by adding 20ul Cell Titer Glo to the original plate and running a luminescence read on the EnVision. The quantified IL-1a signal for each siRNA gene-targeted well was divided by the median of the negative control wells and multiplied by 100 to achieve a negative control normalized value for each well/siRNA. This normalized value was then used to generate a robust z-score by first taking the log of each value and then by subtracting the median and dividing by the […].
(In general: In TR-FRET formats the signal depends on donor and acceptor labels being close together.)
GAACAGUCCUUUUAUGGAUTT against Vmn1r33: the z-score is 0.38 (inactive).

In the case of GGUCCUCAAGAUCUUUGUGTT against Extl1, the z-score is 0.0445 (inactive).

For GGAGUAUGCUGUCAAAAUCTT against Mknk1, the z-score was 0.259 (inactive).

On to GCUAUUUUUAUAAGGGCCATT against Sh2b2, for which the z-score was 2.94 (active).

In the case of GGCAAUGUGCCCAAUAUCATT against Rfc2, the z-score was -1.61 (inactive).

Consider GGGAAAAUGCGAUUCAUGATT against P2ry14, for which the z-score is -0.774 (inactive).

As for GGACAUAGUCUGAGGCAAGTT against Ost4, the z-score was -1.34 (inactive).

On to GGACUUGGAGUUUCGUAAATT against Lmnb1, for which the z-score was 2.92 (active).

As to GGACGACAUGAUUUUCGAGTT against Atp1b1, the z-score is -0.399 (inactive).

As for GGGUUUUGAGAUGUAAUGATT against Marchf8, the z-score is 0.0734 (inactive).

Turning to CCAGUUGUCUAGACCUGCATT against Ptbp1, the z-score is -0.301 (inactive).

As to CCCUCCGUGUUUUUAAGAUTT against Tbl2, the z-score is 0.176 (inactive).

For the sequence GGAAGCUGUCUUCAAGUCCTT against Phf7, the z-score was -1.3 (inactive).

As to GGACUGUUUACUCAGCUCATT against Slc25a33, the z-score is -2.02 (active).

Take GGAGAUCCUAGGCUUGAACTT against Vsx2: the z-score is 0.279 (inactive).

Regarding GGAGUACGACUACUACGGUTT against Sfrp5, the z-score is 0.83 (inactive).

Take CGUUGUUUAUUCCAAAGAGTT against Runx1: the z-score is 0.44 (inactive).

On to GGAUGAGGUGAUUAAAGAATT against Cd9, for which the z-score is 2.38 (active).

On to GGUACAAGACUGUCAUGUGTT against Mrpl3, for which the z-score is 0.356 (inactive).

Turning to GGAGAAUGAAGAGUUAGACTT against Nfu1, the z-score was 0.608 (inactive).

For the sequence CGAAACCUCUAAGAAGAUATT against Pole, the z-score was -0.264 (inactive).

For the sequence GGUGCAUUAUAAGAAUCGCTT against Fhl1, the z-score is 0.144 (inactive).

For the sequence GGUGUCUGAGUAAUUCUGGTT against Zscan5b, the z-score is -1.55 (inactive).

For the sequence GGUAAUUUAAUGACACAUGTT against A130079P16Rik, the z-score is 2.35 (active).

On to AACUAGCAAUAUGAUGGAGTT against Chic1, for which the z-score is -0.55 (inactive).

Consider GGAAGAGAGCGAUUAAAUUTT against Rsrc2, for which the z-score is 0.839 (inactive).

For the sequence GGAAAGAAGAAAUGAGAAGTT against Gm9871, the z-score is -1.57 (inactive).

As to GGUUCACGAGCUAAGCUGUTT against Sec23b, the z-score was -1.07 (inactive).

For the sequence GGAUUGCUUCACCACAUGUTT against Fes, the z-score was 2.44 (active).

As to GGUGAUAAAGCCAAGCAAATT against Vps4b, the z-score was -0.48 (inactive).

Turning to GGCCCUCUCCAAGUCUAUATT against Pex7, the z-score is 0.7 (inactive).

On to GGGCUUCACCCUCAUACAATT against Pirt, for which the z-score is 2.26 (active).

For the sequence GGCUGUCGUCAUUGAAGGATT against Ankrd27, the z-score was -0.771 (inactive).

In the case of GGACCAAGGGUUCAUAGCATT against Wdr35, the z-score is -0.137 (inactive).

On to UGAAGCUGUCCCGGACUAATT against Shf, for which the z-score was 0.731 (inactive).

For the sequence CGGGUUUCAUUAUUAUUCCTT against Foxa1, the z-score was -0.352 (inactive).

On to GCUGAUUCCGUGUCCCAACTT against Gng2, for which the z-score was 3.42 (active).

Take GGGCAAGUACAAGCGUAACTT against Jph4: the z-score was -1.5 (inactive).

GGAGAAAAUCAACAAGAUCTT against Ppp2r2c: the z-score is -0.437 (inactive).

As to CCCUGGAUUGAGGAUCGUUTT against Mrgpra8, the z-score is -1.14 (inactive).

For the sequence CACGACCUAGGUGUGACCATT against Arrdc2, the z-score is -2.31 (active).

For GGACAACCGAAGUUUUAAUTT against E130308A19Rik, the z-score was 0.0435 (inactive).

In the case of GGCCUACGAAGUGCAAAGATT against Sipa1l3, the z-score is -0.667 (inactive).

As to GUCAGAACCAUAGCCAUGATT against Vmn1r202, the z-score is -0.623 (inactive).

For the sequence GGGCAGAAUGCCAGUGUACTT against Kif22, the z-score was -0.305 (inactive).

For CCUAAAAGACUUCAUCCGUTT against Kcnh8, the z-score was 2.32 (active).

As to GGGCUAAUAUACAGAAAUATT against Rrm2b, the z-score is -0.126 (inactive).

Take GGCUGGAGAAGUAAUGAUATT against Sp100: the z-score is 0.62 (inactive).

For the sequence GCUGUGUGGACAAAGUCUGTT against Clec4b1, the z-score is -0.398 (inactive).

GGAGAAAUUCCCUUGCCACTT against Kbtbd12: the z-score was -0.0157 (inactive).

On to AUCUGUUCCGGAGGAAUUUTT against 1700029I15Rik, for which the z-score is 3.85 (active).

In the case of CCUGAUCUUAAACAAAGAATT against 2610507B11Rik, the z-score was -0.742 (inactive).

For the sequence GGUGGACUUCAUGUAGAUUTT against Eif3m, the z-score was -1.07 (inactive).

On to GGAGAGUCAAGUCUUUUCUTT against Dnal4, for which the z-score was 0.0546 (inactive).

In the case of GGAAAUUGGAGAUUUUUCCTT against Ccdc54, the z-score is -1.02 (inactive).

As for GGCCUUUGGGACAUGUGUGTT against Olfr552, the z-score is -2.05 (active).

Take GCACCUGGAGUACAUAAAATT against Sh2d1a: the z-score is -0.854 (inactive).

For CGAUGUAAGGAAAGAAAGGTT against Cd14, the z-score was -1.47 (inactive).

Take GUUCCUCAGUAUGUUGCCATT against Olfr126: the z-score is -2.85 (active).

As to GGUACAAUGGCACUGUCACTT against Chrna5, the z-score is -1.29 (inactive).

On to GGGCAUAUUCAAACUUGUGTT against Elf2, for which the z-score was -1.68 (inactive).

For the sequence CCUCGAACCAAGAUGUUCATT against Pdzrn3, the z-score is 0.851 (inactive).

In the case of GGAGUCUGCUCUCAUUCUUTT against Slc30a1, the z-score was -0.214 (inactive).

As for GGACUUCACAAUCUCUUUCTT against Hck, the z-score was -0.11 (inactive).

On to GGUGAUUAGCAAUCAUCAGTT against Zfp942, for which the z-score is -0.295 (inactive).

Turning to GGUGGUCAGGAAAUGAGUCTT against Lrch4, the z-score was 2.09 (active).

With GCUUUUCAUAUCUCUUGCATT against Olfr1385, the z-score was 0.408 (inactive).

CCAUGGAAUUCAAUUCCUUTT against Vmn2r66: the z-score is 0.0798 (inactive).

For the sequence GGUACGGUAUGGAGAUCGGTT against Atpaf2, the z-score was 0.593 (inactive).
